Rows were chosen to be rich in hits. Some 2.4% of all compounds tested hit in one or more screens of this group.
Cruzain Triton: cruzain (T. cruzi) inhibition with detergent; purified cruzain, Z-FR-AMC fluorescence, 0.01% Triton; Potency, µM, most hits filed as inhibitors; 200,000 compounds, 0.43% hits; further: nearly all actives have a fitted effect of over 40% in size
Target sequence (P25779 123-467 limits assumed): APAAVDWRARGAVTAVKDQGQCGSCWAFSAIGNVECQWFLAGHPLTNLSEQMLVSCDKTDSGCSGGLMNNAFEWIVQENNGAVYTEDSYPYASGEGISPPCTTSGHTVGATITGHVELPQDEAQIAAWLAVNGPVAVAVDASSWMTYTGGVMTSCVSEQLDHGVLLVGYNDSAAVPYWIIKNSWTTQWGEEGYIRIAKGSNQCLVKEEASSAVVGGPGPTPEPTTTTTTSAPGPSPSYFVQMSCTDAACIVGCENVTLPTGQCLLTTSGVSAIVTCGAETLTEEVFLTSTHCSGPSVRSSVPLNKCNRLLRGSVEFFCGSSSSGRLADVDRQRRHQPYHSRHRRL
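Cysteine protease activity tested under reducing, mildly acidic conditions (100 mM sodium acetate pH 5.5, 5 mM DTT) plus 0.01% Triton X-100. Cruzain 1.5 nM; substrate Z-FR-AMC 2 uM; 15 min compound preincubation at room temperature.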
Cruzain noTriton: cruzain (T. cruzi) inhibition without detergent; purified cruzain, Z-FR-AMC fluorescence, no detergent; Potency, µM, hits mostly inhibitors; 200,000 compounds, 2.3% hits; AID 1476; further: nearly all actives have a fitted effect of over 40% in size
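Purified cruzain at 1.5 nM, pre-incubated 15 min with compound at room temperature in 100 mM sodium acetate pH 5.5, 5 mM DTT, 0.00005% Triton X-100. Reaction started with 2 uM Z-FR-AMC; AMC fluorescence increase over 60 s gives rate.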
Of the large screens only hits and unclear results are named; the others gave an inactive call. The call rests on the fitted dose curve; in most records, active means well fitted curve in the direction sought with a large enough effect; inconclusive means small, poorly fitted or top-dose-only effect, or another doubt; inactive means no such curve, though single readings can be large; an effect the other way counts as inactive or inconclusive.

O=C(/C=C/c1cccc(Cl)c1)Nn1c(-c2cccs2)nc2ccccc2c1=O	Cruzain noTriton 12.6µM
C#C[C@]1(O)CC[C@H]2[C@H]3CCC4=Cc5oncc5C[C@]4(C)[C@@H]3CC[C@]21C	none
NS(=O)(=O)c1ccc(CCN2C(=O)/C(=C\c3ccc(Cl)cc3)SC2=S)cc1	Cruzain noTriton 25µM
CCn1ccc2cc(S(=O)(=O)N3CCC(C(=O)NCc4ccc(OC)cc4)CC3)ccc21	none
CCS(=O)(=O)Nc1ccc(-c2cn3c(C)csc3n2)cc1	none
Cc1ccc(-c2cn(-c3cccc(Cl)c3)c(S(=O)(=O)CC(=O)Nc3cccc(C)c3)n2)cc1	Cruzain noTriton 16µM
CCc1nc2ccccc2n1CCCCOc1ccccc1C	none
O=C(Nc1ccc(N2CCCC2)cc1)C(c1ccccc1)c1ccccc1	Cruzain noTriton 7.9µM
COCCNc1ccc(-c2nc(-c3ccco3)no2)cc1[N+](=O)[O-]	Cruzain noTriton 3.2µM
O=C(Nc1ccccc1N1CCCCC1)c1ccc(-c2cccc(Cl)c2)o1	none
COc1ccccc1-n1c(SCC(=O)Nc2ccc(C)cc2)nc(O)cc1=O	none
CCN1CCN(c2ccc(NC(=O)Cc3ccccc3)cc2)CC1	none
O=C(Nc1ccc(SC(F)F)cc1)c1cc(-c2ccc3c(c2)OCCO3)on1	Cruzain noTriton 7.9µM
Cc1cc(C)cc(-n2ccn(CC(=O)NCCc3ccccc3)c(=O)c2=O)c1	none
N[C@@](CC(=O)O)(Cc1ccccc1)C(=O)O	none
Nc1c(C(=O)c2ccc3c(c2)OCO3)sc(Nc2ccccc2F)c1S(=O)(=O)c1ccccc1	Cruzain noTriton inconclusive
CCCN1C(=O)c2[nH]nc(-c3ccccc3O)c2C1c1ccc(OCc2ccccc2)c(OC)c1 (stereo not drawn)	Cruzain noTriton inconclusive
CCN(CCCNC(=O)CSc1cc(=O)n(CC)c2ccccc12)c1cccc(C)c1	Cruzain noTriton inconclusive
Cc1cccc(OCC(=O)NC(Cc2ccccc2)C(=O)O)c1 (stereo not drawn)	none
O=c1c(-c2cc(F)cc(F)c2)nc2cnc(N3CCNCC3)nc2n1CCc1ccccc1	none
NC(CCC(=O)NC(CCSC(CC(=O)O)C(=O)O)C(=O)NCC(=O)O)C(=O)O (stereo not drawn)	none
CC1CCN(c2ccccc2NC(=S)NC(=O)c2ccc(-c3cccc([N+](=O)[O-])c3)o2)CC1	Cruzain noTriton 7.94µM
O=C(NC(=O)c1cccc(F)c1)Nc1ccc(-c2cc(C(F)(F)F)nn2-c2ccccc2)cc1	none
CCn1nnc(NC(=O)c2ccc(-c3ccc(Cl)cc3)o2)n1	none
Cc1cc(C)c(S(=O)(=O)OC[C@H]2C=CC[C@@H](CCC[C@H]3O[C@H](C(=O)OC(C)C)CC[C@@H]3C)O2)c(C)c1	none
CCCCC1C2=C(CC(C)(C)CC2=O)OC2=C1C(=O)CC(C)(C)C2	none
CC1=C[N+](=O)c2ccccc2[N+]1=O	none
CCn1c(CCNC(=O)c2ccc(OC)c(OC)c2)nc2ccccc21	none
COc1ccc(C2c3c(-c4ccccc4O)n[nH]c3C(=O)N2CCc2ccccc2)cc1 (stereo not drawn)	Cruzain noTriton 31.6µM
CCn1cc(/C=C2\SC(=O)N(CC(=O)Nc3ccc4c(c3)OCO4)C2=O)c2ccccc21	Cruzain noTriton 3.2µM
CC1CCN(S(=O)(=O)c2ccc(NC(=O)N3c4ccccc4Sc4ccccc43)cc2)CC1	Cruzain noTriton 13µM
C=CCn1c(SCC(=O)Nc2sc3c(c2C#N)CCC3)nnc1C1COc2ccccc2O1 (stereo not drawn)	Cruzain noTriton 32µM
CCCn1nc([N+](=O)[O-])c(C(C#N)c2nc3ccccc3o2)c(Cl)c1=O (stereo not drawn)	none
Cc1nnc(SCc2nc3ccccc3[nH]2)s1	none
COc1ccc(CCNC(=O)CCc2cn(Cc3ccc(F)cc3)c3ccccc23)cc1OC	Cruzain noTriton inconclusive
CC(CNC(=O)C(C)(C)C)NC(=O)C(C)(C)C (stereo not drawn)	Cruzain noTriton 5µM
O=C(NC[C@H](O)c1ccccc1)c1ccccc1	none
CCOc1ccc(-c2cc(C(=O)Nc3ccc(NC(C)=O)cc3)no2)cc1	none
CC(C)(C)OC(=O)NCCCCC1=CC2=CC(=O)C(C)(OC(=O)C3CCCC3)C(=O)C2=CO1 (stereo not drawn)	none
COCCCn1c(=N)c(C(=O)NCC2CCCO2)cc2c(=O)n3ccccc3nc21 (stereo not drawn)	Cruzain Triton 28µM, Cruzain noTriton inconclusive
Cc1oc(/N=C/c2ccccc2O)c(C#N)c1C	none
CC(/C=C/c1ccc(O)cc1)=N/O	Cruzain Triton 22µM, Cruzain noTriton 7.9µM
COC(=O)Cc1nnc(NC(=O)c2ccccc2)s1	none
CC(C)(CO)Nc1nc(Nc2ccccc2)nc(Nc2ccccc2)n1	none
CC(=O)Nc1ccc(NC(=O)C(C)OC(=O)/C=C/c2cn(-c3ccccc3)nc2-c2cccnc2)cc1 (stereo not drawn)	Cruzain noTriton inconclusive
